# Assay results from PubChem BioAssay AID1347430 (National Center for Advancing Translational Sciences (NCATS), 2020).
# About 130 (0.14%) of roughly 91,000 compounds were called active. Inconclusive results (about 3%) are left out. Calls come from the whole dose curve; as a rule, active = well fitted inhibition curve with a large enough effect; inconclusive = small, poorly fitted or top-dose-only effect; inactive = flat fitted curve, though single readings scatter. The list comes from a sample in which actives are over-represented; it also holds similar structures and randomly drawn compounds. A call without a number means that no potency is given here.
# System: Uracil-DNA glycosylase
# Assay: Primary qHTS assay for inhibitors of Activation Induced Cytidine Deaminase (AID): UDG Counterscreen signal; note: nearly all actives have a fitted effect of over 65% in size
# Settings: FRET deamination/UDG coupled assay, UDG read, 4 h; series mostly up to 115 µM
# Text: Assay Provider (PI) Patricia Gearhart Ph.D.
# National Institute on Aging
# National Institute of Health (NIH), Bethesda, MD
# Assay Provider (PI) Rahul Kohli Ph.D.
# Perelman School of Medicine
# University of Pennsylvania, Philadelphia, PA
# Activation-Induced Deaminase (AID) is a cytosine deaminase which converts cytosine into uracil within stretches of ssDNA. The presence of uracil in DNA initiates a cascade of mutagenic DNA repair to introduce point mutations and DNA double strand breaks. Specific targeting of AID to the immunoglobulin heavy chain loci (Igh) promotes mutagenesis in the antibody variable region for somatic hypermutation (SHM) or switch regions leading to class switch recombination (CSR). However, AID also plays a role in accumulating unnecessary mutations across the genome. Mis-targeting of AID results in the initiation of tumor development and leads to greater drug resistance among cancer cells when continually expressed. To identify an AID inhibitor, a small molecule library will be screened in collaboration with NCATS core facility at NIH. To confirm biological function, inhibitors will be examined in an in vitro murine B-cell activation assay and subsequent secondary validation screens. Top molecules will be further screened to identify inhibitory efficacy against a wild type primary splenocytes assay. Using these approaches, we hope to identify a small molecule with great efficacy and low toxicity for use as a molecular probe to further characterize AID's intricacies, or even as a therapeutic.
# A FRET based analysis of cytosine deamination, was developed to identify potential inhibitors of AID catalytic activity. This screen has two signal output, Read 1 evaluates the AID inhibition response. The second readout (Read 2) evaluates UDG response and is uses as a counterscreen to exclude false positive inhibitors. Inhibition in AID and inactivity in the UDG signal is the desired outcome for this assay.
# SEQUENCE No. (e.g., 1, 2, 3, etc.); […] (e.g., Cells, Incubation, Reagent, etc.); VALUE; DESCRIPTION
# 1a; Reagent; 3 uL; [4/3x] 1 uM AID/2.67 U/mL UDG
# 1b; Reagent; 3 uL; 2 U/mL UDG
# 1c; Reagent; 3 uL; 1 uM AID
# 2a; Compound; 46 nL; Follow-up plates (0.64 uM - 10 mM)
# 2b; Control; 46 nL; ATA ([…] - 10 mM)
# 3; Time; 10 min; incubation at room temperature
# 5; Time; 4 hr; incubation at room temperature
# 6; Reagent; 4 uL; [2x] 250 mM NaOH
# 7; Time; 15 sec; centrifuge at 1000 rpm
# 8; Time; 30 min; incubation at room temperature
# 9a; Detection; fluorescence (Read 1: AID); EnVision (PerkinElmer) plate reader, 540 excitation and 590 emission filters
# 9b; Detection; fluorescence (Read 2: UDG); EnVision (PerkinElmer) plate reader, 560 excitation and 665 emission filters
# NOTES (numbers refer to sequence above)
# 1a; Reagents were dispensed in a medium-binding black solid-bottom Greiner plates (789176F) using a BioRptr liquid dispenser. Dispense 3 uL of [4/3x] 1 uM AID (provided by Kohli lab) and [4/3x] 2 U/mL UDG (NEB M0280L) into columns 1, 2, 5 to 48.
# 1b; Dispense 3 uL of [4/3x] 2 U/mL UDG into column 3.
# 1c; Dispense 3 uL of [4/3x] 1 uM AID into column 4.
# 2a; Compound (7-points [uM] (0.64; 3.2; 16; 80; 400; 2,000; 10,000; 20,000) double pin-transferred (Dip Factor = 2) using the Kalypsys (Wako USA) pintool equipped with a 1536 pinhead for a final concentration range of 7.32 nM - 114 uM.
# 2b; 10 mM Aurintricarboxylic Acid (Sigma A1895) (ATA, 8-point, n = 2, 1:2.5 dilution in column 2) double pin-transferred (Dip Factor = 2) using the Kalypsys (Wako USA) pintool equipped with a 1536 pinhead for a [final] range of 186 nM - 114 uM.
# 3; Room temperature incubation.
# 4; Dispense 1 uL of substrate mixture from the Kohli lab [4x] […] DJC20 and [4x] 250 nM DJC23 into columns 1 to 48 .
# 5; Room temperature incubation.
# 6; Dispense 4 uL of substrate mixture [2x] 250 mM NaOH into columns 1 to 48.
# 7; Centrifugation step to remove bubbles.
# 8; Room temperature incubation
# 9a; Fluorescence signal (column label AID) was read using the EnVision plate reader. […]
# Potency is the fitted concentration of half-maximal effect.
row,SMILES,Potency
1,Cc1ccc(-n2c(SCC(=O)Nc3cccc(F)c3)nc3c(=O)[nH]cnc32)cc1,inactive
2,Cc1cc2nc(-c3ccccc3)c(-c3ccccc3)nc2cc1C,inactive
3,OC(COCc1ccccc1F)Cn1nnc(-c2cccnc2)n1 (stereo unspecified),inactive
4,CC(=O)c1c(C)[nH]c(C(=O)OCC(=O)Nc2ccc(Br)c(C)c2)c1C,inactive
5,COc1cccc(NC(=O)C2(C#N)CCCC2)c1,inactive
6,CCC(NC(=O)C1CC1)c1ccccc1 (stereo unspecified),inactive
7,O=C(NCc1coc(-c2cccs2)n1)c1cccc(C(F)(F)F)c1,inactive
8,CCCCc1c/c(=N\O)oc2cc3occ(C)c3cc12,inactive
9,CCCCCn1nc(C(=O)Nc2nccs2)c2ccccc2c1=O,inactive
10,CCCCc1cnc2c(c1SCC(=O)NCC1CCCO1)c(=O)n(C)c(=O)n2C (stereo unspecified),inactive
11,COc1ccc(N(CC(=O)N2CCN(C)CC2)S(=O)(=O)c2ccccc2)cc1Cl,inactive
12,CCc1nnc(SCC(=O)Nc2ccc(Cl)c(Cl)c2)n1-n1cccc1,inactive
13,CN(C)C1(c2nnnn2-c2cccc(C(F)(F)F)c2)CCCC1,inactive
14,Cn1c(=O)c2c(ncn2CC(=O)OCc2ccccc2F)n(C)c1=O,inactive
15,CCc1c(C)sc(NC(=O)c2cccc3ccccc23)c1C#N,inactive
16,COc1cc(/C=N/O)ccc1O,inactive
17,CCc1ccc(Sc2cc(C(=O)NC3CCCC3)c3ccccc3n2)cc1,inactive
18,CC(C)(C)c1ccccc1OCC(=O)Nc1cccc(C#N)c1,inactive
19,COc1cccc2cc(/C=C(/C#N)c3nc4ccccc4[nH]3)oc12,inactive
20,COc1ccc2c(c1)c(N1CCCC1=O)c(C(=O)Nc1ccc(OC)c(Cl)c1)n2C,inactive
21,CC(C)(C(=O)Nc1ccc(F)c(NC(=O)C2CC2)c1)c1ccccc1,inactive
22,O=S(=O)(CCN1CCN(c2cnccn2)CC1)c1ccccc1,inactive

row,SMILES,Potency
1,Cc1cccc(C(=O)Nc2ccc3nsnc3c2)c1,inactive
2,CC1CCC(NC(=O)/C=C/c2ccc(C(=O)NC3CC3)cc2)CC1 (stereo unspecified),inactive
3,Cc1ccc(C)c(OCc2ccc(-c3nc(C#N)c(NC(C)C)o3)o2)c1,70.8 µM (active)
4,CCC(C)Nc1oc(-c2ccc(COc3ccc(Cl)cc3)o2)nc1C#N (stereo unspecified),inactive
5,CCCC/C=N/NC(=O)CCCCCCCCCCC,inactive
6,CC(c1nc(C(C)(C)C)no1)N(C)Cc1ccc2c(c1)OCO2 (stereo unspecified),inactive
7,CNc1c(NC(=O)Nc2ccccc2F)c(=O)oc2ccccc12,inactive
8,CCCc1c(C(=O)OCC)nnc2c(-c3ccc(Cl)cc3)c(C)nn12,inactive
9,O=C(COc1cc(Cl)c(Cl)cc1Cl)Nc1ccc2oc(-c3ccncc3)nc2c1,inactive
10,CN(Cc1ccsc1)C(=O)CCc1cccs1,inactive
11,N#Cc1cccc(C(=O)NC(c2ccccc2)c2cccs2)c1 (stereo unspecified),inactive
12,Cc1cnc(NC(=O)c2nc(C)n(-c3ccc(Cl)cc3)n2)s1,inactive
13,CCCCC(CC)CNc1ncnc2sccc12 (stereo unspecified),inactive
14,N#Cc1ccccc1-n1ccnc1,inactive
15,COCCNC(=O)CS(=O)Cc1nc(-c2ccc(C)cc2)oc1C (stereo unspecified),inactive
16,O=C(O)c1ccc(Nc2nc(-c3ccc4ccccc4c3)cs2)cc1O,inactive
17,CCCNc1c(NC(=O)C(C)C)c(=O)oc2ccccc12,inactive
18,COc1ccc(NC(NC(=O)C(C)C)C(Cl)(Cl)Cl)cc1 (stereo unspecified),inactive
19,Cc1ccc(NC(=O)c2ccc(Cl)cc2N2CCCC2=O)cc1,inactive
20,Cc1[nH]c2ccccc2c1C(=O)C(C)Sc1nnnn1C1CCCC1 (stereo unspecified),inactive
21,Cc1cccc(NS(=O)(=O)c2ccc(C)c(C(=O)NCC(c3ccccc3)N(C)C)c2)c1 (stereo unspecified),inactive
22,CS(=O)(=O)Cc1cccc(C(=O)NCc2ccccc2F)c1,inactive

row,SMILES,Potency
1,Cc1ccc(C(CNC(=O)c2cc(-c3ccccc3)on2)N2CCC(C)CC2)o1 (stereo unspecified),inactive
2,O=C(CCc1c[nH]c2ccccc12)N1CC=C(c2ccccc2)CC1,inactive
3,CN(Cc1ccccc1)c1ncnc2onc(-c3ccc(F)cc3)c12,inactive
4,COc1cc(C(=O)Nc2ncccc2C)cc(Cl)c1OC(C)C,inactive
5,CCN(CC)S(=O)(=O)c1cc(NC(=O)c2n[nH]c3ccccc23)ccc1C,inactive
6,CN(Cc1ccc(C(C)(C)C)cc1)C(=O)C1CCN(C(=O)/C=C/c2ccccc2)CC1,inactive
7,Cc1cc(C(=O)O)cc(S(=O)(=O)Nc2ccc(Cl)c3cccnc23)c1C,inactive
8,COCC(=O)N(Cc1cccs1)C1CC1,inactive
9,Cc1ccc(-n2ncc3c(NCCCn4ccnc4)ncnc32)cc1Cl,inactive
10,Cc1csc(SCCCOc2ccc(C#N)cc2)n1,inactive
11,CC(C)(C)c1nc2cc(NC(=O)c3ccc[nH]c3=O)ccc2o1,inactive
12,CC(C)CCNC(=O)COC(=O)c1cc(-c2ccco2)nc2ccccc12,inactive
13,Fc1ccc(NCC23CC4CC(CC(C4)C2)C3)cc1,inactive
14,CCc1nn2c(=O)cc(CN3CCCCC3C)nc2s1 (stereo unspecified),inactive
15,CN(/C=C/[N+](=O)[O-])c1ccccc1,inactive
16,CCNc1nc(-c2cccs2)nc2ccccc12,inactive
17,N#Cc1ccc(CCC(=O)NCc2ccc(F)cc2)cc1,inactive
18,Cc1[nH]c2ccccc2c1/C=N/c1sc2c(c1C#N)CCC(C)C2 (stereo unspecified),inactive
19,CC(=O)N(Cc1ccc2[nH]ccc2c1)C1CC1,inactive
20,CCCCNC(=O)CCc1c[nH]c2ccccc12,inactive
21,O=C1/C(=C/c2cccc(Br)c2)CCc2ccccc21,inactive
22,COc1ccc(CCN2CNc3c(c(=O)[nH]c(=O)n3-c3ccccc3Cl)C2)cc1OC,inactive

row,SMILES,Potency
1,CCCCn1c(=O)[nH]c(=O)c2c1nc(COC(=O)c1cc(C)ccc1C)n2CCC,inactive
2,C/C=C/Cn1c(=O)c2c(nc(-n3nc(C)cc3C)n2CC)n(C)c1=O,inactive
3,O=C(NC1CCCC1)C1CC=CCC1c1nc2ccccc2s1 (stereo unspecified),inactive
4,FC(F)(F)c1cccc(Oc2ncnc3sc(-c4ccccc4)cc23)c1,inactive
5,CC(=O)NCc1ccc(C(=O)COc2ccc(C(C)=O)cc2)cc1,inactive
6,CCCC(=O)Nc1ccccc1N1CCN(Cc2nc3ccccc3n2C)CC1,inactive
7,N#Cc1cccnc1NCCC12CC3CC(CC(C3)C1)C2,inactive
8,COc1ccccc1Cc1nc2ccccc2nc1SCC(=O)N1CCCc2ccccc21,89.1 µM (active)
9,COc1ccc(CNC(=S)NCC(C)N2CCCCC2C)cc1 (stereo unspecified),inactive
10,C=CCNC(=O)NC(=O)CN(C)Cc1ccc(-c2ccc(Br)cc2)o1,inactive
11,O=C(CCn1ccc2ccccc21)N1CCN(S(=O)(=O)c2ccccc2)CC1,inactive
12,Cc1ccc(-c2nnc(SCC(=O)Nc3cc(C)on3)n2C2CC2)cc1,inactive
13,CC(OC(=O)c1cc(=O)c2ccccc2o1)C(=O)Nc1cc(C(F)(F)F)ccc1Cl (stereo unspecified),inactive
14,Cn1nc(C(=O)OCC(=O)N(Cc2ccccc2)C(C)(C)C)c2ccccc2c1=O,inactive
15,O=C(COC(=O)c1cnc2ccccc2n1)NC12CC3CC(CC(C3)C1)C2,inactive
16,CCC(Sc1nc2nccnc2c(=O)n1Cc1ccc(OC)cc1)C(=O)NCc1ccc(C)cc1 (stereo unspecified),inactive
17,C/C(=N\NC(=O)C1CC1c1ccccc1)c1ccc(C)c(C)c1 (stereo unspecified),inactive
18,Cc1cc(=O)oc2c(C)c(OC(C)C(=O)NCCc3ccc(S(N)(=O)=O)cc3)ccc12 (stereo unspecified),inactive
19,CCN(Cc1cccs1)C(=O)CC1CC2CCC1C2 (stereo unspecified),inactive
20,O=C(O)C(Sc1ccc2ccccc2n1)c1ccccc1 (stereo unspecified),inactive
